According to PubChem BioAssay AID1508600 (Functional Genomics Laboratory (NCATS/FGL), 2020):
Hit rate of the full screen: of about 53,000 sequences, about 3,700 (7%) were called active. This excerpt belongs to a sample that is enriched for actives. A number with no mark means an inactive call.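 How the source made its calls: active means gene knockdowns whose robust z-score for IL-1 alpha signal is at least 2 or at most -2, so actives lie on both sides; inactive means the rest.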

assay: Components of the Cytosolic LPS Sensing Pathway: Gene Identification via Genome-wide siRNA Screen; details: RAW264.7 macrophages, IL-1a HTRF, actives lie on both sides, screened at 100 nM (by protocol), cells primed 5 h with Pam3CSK4 first;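 further: robust z of the log signal after scaling to non-targeting control siRNA wells of the plate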
How it was run: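 Mouse macrophage line RAW264.7 is transfected with siRNA (100 nM final), grown 48h, primed with TLR ligand Pam3CSK4 5 h and given intracellular LipidA 24 h. IL-1a in supernatant is read by HTRF and viability by luminescence.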

**Q.** Which z-score does the source give for GCACAAACUUAUGCUCUUUTT against Klrc3 here?
**A.** -1.76

**Q.** With GGCAAUGGAGAGAGAGAUGTT against Patl1 as the sequence, how does the z-score read?
**A.** -2.36 (active)

**Q.** Which z-score does the source give for CCUCAUUCAGAGUAUAUAGTT against Vwa3a here?
**A.** -0.469

**Q.** With GGUGUUAGCUUCUCAAAAUTT against Cltrn as the sequence, how does the z-score read?
**A.** 0.497

**Q.** With GGCAAUGUGCCCAAUAUCATT against Rfc2 as the sequence, how does the z-score read?
**A.** -1.61

**Q.** For CCUCUUCAACAAACAAGCATT against Zscan22, which z-score is on record?
**A.** -0.379

**Q.** For UUCUGUGAUCAUGUCUUCUTT against Tuba1b, which z-score is on record?
**A.** -1.6

**Q.** For GCAUUCCAUGGUACAGGGUTT against Adamts4, which z-score is on record?
**A.** -0.646

**Q.** For GCGGUUCGCUGUUUGUUUCTT against Zbtb11os1, which z-score is on record?
**A.** 2.54 (active)

**Q.** Which z-score does the source give for GGCUGUGAAGAACUGGCAGTT against Rnaseh2a here?
**A.** 1.85

**Q.** Which z-score does the source give for CGUUGCAGUCUAAGCUUGUTT against Rabac1 here?
**A.** 4.44 (active)

**Q.** For GGAAUUCCUCUGUAUGAAATT against Pgr, which z-score is on record?
**A.** -0.824

**Q.** With GGUUUGUGUCUAAGGAAUUTT against Klhdc7a as the sequence, how does the z-score read?
**A.** -0.203

**Q.** For GGUCUCAAUCAGAGUUACATT against Zfp324, which z-score is on record?
**A.** -0.936

**Q.** For GGUCAUCAGUGAUCAGUCATT against Mre11a, which z-score is on record?
**A.** -1.33

**Q.** With GCCCAAAGAUGACAUCGUATT against Gars as the sequence, how does the z-score read?
**A.** 1.74

**Q.** For GGACCAUACAUAUUCAAAATT against Aph1b, which z-score is on record?
**A.** 0.0294

**Q.** Which z-score does the source give for GGGCAAAUUAUGCUGUCAUTT against Tomm20 here?
**A.** -1.7

**Q.** For GCUCUACCCAAUCAAGACCTT against Asb14, which z-score is on record?
**A.** 0.31

**Q.** Which z-score does the source give for CGAAACACCAGAUGUAUUCTT against Gck here?
**A.** -0.551

**Q.** With GGUGUUACAGAUGUACCGATT against Nfkbid as the sequence, how does the z-score read?
**A.** 0.0859

**Q.** For GGAGACUUAUUGAGCAAGUTT against Usp44, which z-score is on record?
**A.** 4.42 (active)

**Q.** With GGUACAGGAAACUCAAAUATT against Lrrc4 as the sequence, how does the z-score read?
**A.** 0.318

**Q.** Which z-score does the source give for GGUAGAGAUCAUCAAUGCATT against Ggt5 here?
**A.** 0.0858

**Q.** With GGCCAUUGUUACUGGAAAATT against Elmo2 as the sequence, how does the z-score read?
**A.** -0.353

**Q.** With GCUAUGGGUAAACUUUUUGTT against Olfr354 as the sequence, how does the z-score read?
**A.** 0.905

**Q.** With CCAGUGGUCAUUCUUGUCUTT against Olfr1076 as the sequence, how does the z-score read?
**A.** 0.314

**Q.** For GCAGUGUCGCAUUACAUCGTT against Sec16a, which z-score is on record?
**A.** 3.45 (active)

**Q.** For GGAAUAUGAGAAAAUGAGCTT against Ctsc, which z-score is on record?
**A.** 0.239

**Q.** Which z-score does the source give for GGUUCCAUAGCAGACAAAATT against Mrpl24 here?
**A.** 0.513

**Q.** For GGCCCAAGAGAACAUCAAATT against Speer2, which z-score is on record?
**A.** -2.16 (active)

**Q.** Which z-score does the source give for GGCAUUGUUUUCAUUGUGGTT against Cldn7 here?
**A.** -0.0872

**Q.** With GGAGGAAAAGAGACAGCUCTT against Kank2 as the sequence, how does the z-score read?
**A.** -2.41 (active)

**Q.** With CCACAAGCAGUGCUCUUUCTT against Cyp3a13 as the sequence, how does the z-score read?
**A.** -2.08 (active)

**Q.** Which z-score does the source give for GGCCUUAGAAUUUGAUUCUTT against Slc30a8 here?
**A.** 0.814

**Q.** For GCCUAUUGUAAAUACAGGUTT against Bdnf, which z-score is on record?
**A.** 0.6

**Q.** Which z-score does the source give for UGAUAUCGGAACAGAGAUGTT against Tbx15 here?
**A.** -0.467

**Q.** With GUCCCAGUACUUCUUGUUUTT against Vmn1r27 as the sequence, how does the z-score read?
**A.** 0.675

**Q.** For GGCAGGAAUCUAUAUUAAUTT against Slc17a3, which z-score is on record?
**A.** 0.48

**Q.** Which z-score does the source give for CCUGGUACAUCUCUGUUACTT against Olfr449 here?
**A.** 1.53

**Q.** With GGCAGAUCUAUUUAUGGUATT against Ccer1 as the sequence, how does the z-score read?
**A.** 0.229

**Q.** Which z-score does the source give for CCAAUCUUAGUCAUCCAUUTT against Foxo6 here?
**A.** -2.27 (active)

**Q.** For GGAAACAACAACUGUCACATT against Defb40, which z-score is on record?
**A.** -2.13 (active)

**Q.** With GGUAGAUCAUGGCCAUCCUTT against Ntf5 as the sequence, how does the z-score read?
**A.** 2.04 (active)

**Q.** Which z-score does the source give for GGGUUUUCUCAUUGUCUUUTT against Rce1 here?
**A.** -1.91

**Q.** Which z-score does the source give for GGUUUGGUUGAAAUUGAACTT against Smc5 here?
**A.** -1.16

**Q.** Which z-score does the source give for “GGUUCAUGUCAUCUUUAACTT against Calr” here?
**A.** -1.21

**Q.** Which z-score does the source give for GCAAUUACAGGAGGAAUUATT against Orc3 here?
**A.** 2.86 (active)

**Q.** Which z-score does the source give for “ACUGUCAUGCACCCUAAAGTT against Olfr132” here?
**A.** 0.369

**Q.** For GGUGUCUGGAGGGAGAUUUTT against Peli3, which z-score is on record?
**A.** 0.245

**Q.** Which z-score does the source give for GGAAAAAGCUCAAAGGCGATT against Gap43 here?
**A.** -0.216

**Q.** Which z-score does the source give for GCUCCUGAUCAAAUAAAGUTT against Ldhb here?
**A.** 0.279

**Q.** Which z-score does the source give for GGAUUCGGACUUCAUAAUCTT against Dpp10 here?
**A.** 0.256

**Q.** Which z-score does the source give for AGACUCGUACACGCAGGAATT against Ggn here?
**A.** 0.882
